Source: PubChem (several laboratories)
An excerpt weighted towards active compounds, which were near 2.8% of everything screened.
LGR2 antag – inhibitors of bursicon-induced LGR2 CRE-luciferase signal, primary screen, cell-based, HEK293, CRE-luciferase reporter, bursicon stimulation | Drosophila bursicon receptor LGR2 (rickets) | bursicon-stimulated, 4 h | inhibition, % at 9.99 µM | 380,000 tested, 0.35% active | AID 720647, 2013;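 active = drop in luminescence signal, shown as inhibition above about 50% in the replicate tests, limit read from the data, passing the limit was not always enough; inconclusive = probably only some replicates passing the limit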;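 note: agonist challenge used bursicon conditioned medium at about half maximal strength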
EWS-Fli inh – EWS/Fli-driven NR0B1 reporter inhibitors, primary screen, A673 cells, NR0B1 luciferase, luminescence, MLPCN library | viability-normalised | inhibition, % at 12.6 µM | 350,000 tested, 0.67% active;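 active = mean inhibition of at least 50% after viability correction, with every replicate also passing that limit; inconclusive = mean reaches 50% but only one of two replicates passes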;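 note: firefly luciferase signal divided by Alamar Blue viability fluorescence both relative to DMSO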
TROY signal inh – inhibitors of TROY-driven NF-kB signaling, primary screen, Q293 LMP1-TROYcd cells, NF-kB luciferase, uHTS; Q293 LMP1-TROYcd NF-kB luciferase reporter, 4 h; inhibition, % at 10 µM; 360,000 tested, 0.98% active;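 active = compounds whose plate-normalised and pattern-corrected inhibition of the luciferase reporter signal at the single screening dose is 50% or more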
PAX8 reporter – inhibitors of PAX8-driven TPO luciferase reporter, primary screen, RMG-I cells, single concentration; SteadyGlo, 24 h; inhibition, % at 12.6 µM; 360,000 tested, 1.2% active; AID 652154, 2013;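 active = mean replicate inhibition at least 60% with every replicate also reaching 60%; inconclusive = only one of the two criteria is met; inactive = mean below 60% and not all replicates reaching 60%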;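 note: luciferase light reporting Pax8 driven TPO promoter activity; plate controls were median of neutral control wells for no effect and mitoxantrone controls for full effect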
TWEAK Fn14 block – inhibitors of TWEAK-Fn14 signaling, primary screen, luciferase reporter cells, uHTS; inhibition, % at 10 µM; 360,000 tested, 2% active; TWEAK-stimulated Fn14 reporter cells, luciferase luminescence, 8 h; AID 1159606, 2016; in the data active = inhibition above about 50%
* hit, by the source's call; ? = inconclusive; · = no result given; ! = a repeat was not active.

SMILES	LGR2 antag	EWS-Fli inh	TROY signal inh	PAX8 reporter	TWEAK Fn14 block
O=C(Nc1ccccc1C(F)(F)F)N1CCC(N2CCCCC2)CC1	·	·	·	·	84*
O=C(Cn1ncc(Cl)c(Cl)c1=O)c1ccc(Cl)cc1	·	·	13	33	83*
N#C[C@@H]1[C@@H](c2ccc(C#Cc3ccccc3F)cc2)[C@H](CO)N1C(=O)C1CCCC1	-22	0	·	·	·
Nc1nc(N)c2cc(CNc3ccc(Cl)c(Cl)c3)ccc2n1	107*	14	36	26	98*
O=C(Nc1cccc(F)c1)N1C[C@@H]2N[C@H](C1)C2c1ccc(-c2ccc(F)cc2)cc1 (stereo not given in full)	19	3	·	86*!	·
CN(C)c1ccc(C(=O)Nc2nc3c(s2)CCCC3)cc1	?	8	23	-10	72*
CCCCN(C=O)c1c(CC)nc2c(OCCOc3ccc(F)cc3)cccn12	21	9	0	8	63*
N/C(=N\OC(=O)c1ccc(Cl)cc1)c1ccccn1	90*	·	70*	·	101*
C[C@@H]1CCCCO[C@@H](CN(C)CC2CCCCC2)[C@H](C)CN([C@@H](C)CO)C(=O)c2cc(NC(=O)Nc3ccc(C(F)(F)F)cc3)ccc2O1	6	76*	·	17	·
N#CC1C(=O)c2ccccc2C1c1ccccc1 (stereo not given)	-25	34	52*	32	-20
COC(=O)Cc1cc(OC)c(OC)cc1Cc1cc(OC)c(OC)cc1CC(=O)OC	·	·	11	·	7
CO[C@@H]1CN(C)C(=O)c2ccc(NC(=O)Nc3ccccc3F)cc2OC[C@@H](C)N(Cc2ccccc2F)C[C@H]1C	-1	-4	·	71*	·
O=C(C[C@@H]1C[C@@H]2c3cc(NC(=O)NC4CCCC4)ccc3O[C@@H]2[C@H](CO)O1)NCc1cccc(F)c1	-2	-2	·	2	·
CN(C)CCCNC(=O)C[C@H]1CC[C@H](NC(=O)c2ccccc2F)[C@H](CO)O1	5	-4	·	-6	·
Cc1ccc(S(=O)(=O)N(C)C[C@@H]2Oc3c(NC(=O)Nc4cccc5ccccc45)cccc3C(=O)N([C@@H](C)CO)C[C@H]2C)cc1	20	17	·	·	·
O=C(N[C@@H]1C=C[C@@H](CC(=O)N2CCc3ccccc3C2)O[C@@H]1CO)C1CC1	-6	-1	·	-14	·
C[C@@H]1CN([C@@H](C)CO)C(=O)Cc2cc(NC(=O)Nc3ccc(C(F)(F)F)cc3)ccc2O[C@H]1CN(C)Cc1ccc(Oc2ccccc2)cc1	11	6	·	94*	·
COc1ccc(N(Cc2ccccc2)C(=O)CSc2nnc(Cn3nnc4ccccc43)o2)cc1	·	·	20	·	-4
COc1ccc(S(=O)(=O)N(C)CC(=O)Nc2ccccc2C(F)(F)F)cc1OC	·	·	·	·	74*
CCCCN(CC)CCNC(=O)c1cc2c(C)nc3ccccc3c2o1	7	1	-11	-5	-4
COc1ccc(N2CCN(c3ncnc4c3[nH]c3ccccc34)CC2)cc1	·	·	76*	·	77*
O=C(/C=C/Nc1ccccc1F)c1cccs1	80*	·	-14	25	64*
O=C(CC1C[C@H](C(=O)N2CCOCC2)[C@@]2(CCC3CCCC3)c3[nH]c4ccccc4c3CCN2C1=O)NCC12CC3CC(CC(C3)C1)C2 (stereo not given in full)	20	-8	3	-13	50*
O=C(CN1CCOCC1)N1CC2(C1)[C@@H](c1ccccc1)[C@@H](CO)N2Cc1cccc(F)c1	-5	0	·	-6	·
C=CCC[C@H](Cc1ccc(F)cc1)C(=O)OC[C@@H](Cc1c[nH]c2ccccc12)NC(=O)[C@H](CC=C)CC(=O)N(CCO)Cc1ccccc1	19	6	38	77*	89*
SMILES	LGR2 antag	EWS-Fli inh	TROY signal inh	PAX8 reporter	TWEAK Fn14 block
C=C1C2(C(=O)Nc3ccc(SC(F)F)cc3)CCC(C2)C1(C)C (stereo not given)	-7	1	-12	98*	8
O=C(NCC[C@H]1CC[C@H](NS(=O)(=O)Cc2ccccc2)[C@H](CO)O1)C1CCC1	8	-5	·	5	·
CCCNC(=O)N1CC2(CCN(Cc3cccc(F)c3)CC2)c2c([nH]c3cc(OC)ccc23)[C@H]1CO	-4	28	·	·	·
CCn1c(-c2ccccc2)csc1=Nc1ccc(S(=O)(=O)O)cc1	18	10	15	-6	7
C[C@@H]1CN([C@H](C)CO)C(=O)c2cc(NS(=O)(=O)c3ccc(Cl)cc3)ccc2O[C@@H](C)CCCCO[C@H]1CN(C)Cc1ccc(C(F)(F)F)cc1	13	62*	·	99*	·
CCCCCCN(C(=O)CCCCCN1C(=O)NC(c2ccc(-c3ccccc3)cc2)C(C(=O)OCc2ccccc2)=C1C)C(C(=O)NCCCC)c1ccccn1 (stereo not given)	11	7	·	80*	·
O=C(NC[C@@H]1[C@H](c2ccccc2)[C@H](CO)N1Cc1ccccn1)C1CCC1	9	-11	·	20	·
O=C(Nc1ccc(Cl)cc1)N[C@H]1CC[C@H](CCNS(=O)(=O)c2ccccc2F)O[C@H]1CO	13	-6	·	17	·
O=C(C[C@H]1CC[C@@H]2[C@H](COC[C@@H](O)CN2C(=O)c2ccccn2)O1)NC1CCC1	-6	·	·	·	·
COc1cc(/C=C/c2nc3ccccc3s2)cc(OC)c1O	-38	-2	27	-96	2
COc1ccc2cnn(-c3ccccc3)c(=O)c2c1OC	·	·	-3	·	-3
N#C[C@@H]1N[C@@H](CO)[C@H]1c1ccc(C#CC2CCCCC2)cc1	-28	-14	·	-2	·
C[C@@H]1CN([C@H](C)CO)S(=O)(=O)c2ccc(C#CC3CC3)cc2O[C@@H]1CN(C)C(=O)c1cnccn1	-29	-4	·	·	·
C[C@@H]1CN([C@@H](C)CO)C(=O)c2cc(/C=C/c3ccccc3)cnc2O[C@H]1CN(C)C(=O)CN1CCOCC1	-7	-15	·	-8	·
CSC(=Nc1ccccc1)N=C(SCc1ccccc1)N(C)C	76*	57*	45	101*	80*
